# Test results as given in PubChem BioAssay AID1159580 (chemical genetic matrix, 2015).
# The whole screen tested about 5,500 compounds, of which about 2,000 (36%) were called active. Inconclusive results (about 18%) are left out. Some of the results follow. Values without a mark were called inactive. Cut-off read from the data, not from the text of the source: active = normalized growth mostly below about 0.91 (no sharp cut-off); inconclusive = no clear call, values can overlap the other calls; inactive = mostly above about 0.92.
# Test: chemical genetic growth profiling, strain panel (AID 1159580);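 note: tested at 20 µM; growth read once vehicle control cultures reached saturation at 30 °C; 1 = growth at the plate median or of vehicle wells; lower values mean less growth of the strain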
# Conditions: growth OD
compound,measurement,setting,value
C=CC(C1=CC(=O)C(OC)=CC1=O)c1ccc(OC)cc1 (configuration not stated),normalized growth,"S. cerevisiae deletion strains, locus YJR066W, strain TOR1, stronger effect = lower value",0.94
same,normalized growth,"S. cerevisiae deletion strains, locus YJR075W, strain HOC1, stronger effect = lower value",0.859 (active)
same,normalized growth,"S. cerevisiae deletion strains, locus YKL009W, strain mrt4, stronger effect = lower value",0.944
same,normalized growth,"S. cerevisiae deletion strains, locus YKL068W, stronger effect = lower value",0.976
same,normalized growth,"S. cerevisiae deletion strains, locus YKL085W, strain MDH1 (second series), stronger effect = lower value",0.966
same,normalized growth,"S. cerevisiae deletion strains, locus YKL085W, strain MDH1, stronger effect = lower value",0.966
same,normalized growth,"S. cerevisiae deletion strains, locus YKL160W, strain elf1, stronger effect = lower value",0.741 (active)
same,normalized growth,"S. cerevisiae deletion strains, locus YKL190W, strain CNB1, stronger effect = lower value",0.947
same,normalized growth,"S. cerevisiae deletion strains, locus YKR001C, strain vps1, stronger effect = lower value",0.814 (active)
same,normalized growth,"S. cerevisiae deletion strains, locus YKR026C, strain gcn3, stronger effect = lower value",0.967
same,normalized growth,"S. cerevisiae deletion strains, locus YKR091W, strain srl3, stronger effect = lower value",0.998
same,normalized growth,"S. cerevisiae deletion strains, locus YLL001W, strain dnm1, stronger effect = lower value",0.907
same,normalized growth,"S. cerevisiae deletion strains, locus YLL026W, stronger effect = lower value",0.839 (active)
same,normalized growth,"S. cerevisiae deletion strains, locus YLL041C, strain sdh2, stronger effect = lower value",0.955
same,normalized growth,"S. cerevisiae deletion strains, locus YLR027C, strain aat2, stronger effect = lower value",0.759 (active)
same,normalized growth,"S. cerevisiae deletion strains, locus YLR039C, strain RIC1, stronger effect = lower value",0.819
same,normalized growth,"S. cerevisiae deletion strains, locus YLR058C, strain SHM2, stronger effect = lower value",0.952
same,normalized growth,"S. cerevisiae deletion strains, locus YLR102C, strain apc9, stronger effect = lower value",0.945
same,normalized growth,"S. cerevisiae deletion strains, locus YLR113W, strain HOG1, stronger effect = lower value",0.958
same,normalized growth,"S. cerevisiae deletion strains, locus YLR221C, strain rsa3, stronger effect = lower value",0.701 (active)
same,normalized growth,"S. cerevisiae deletion strains, locus YLR258W, strain gsy2, stronger effect = lower value",0.849 (active)
same,normalized growth,"S. cerevisiae deletion strains, locus YLR262C, strain YPT6 (second series), stronger effect = lower value",0.39 (active)
same,normalized growth,"S. cerevisiae deletion strains, locus YLR262C, strain YPT6, stronger effect = lower value",0.71
same,normalized growth,"S. cerevisiae deletion strains, locus YLR268W, strain sec22, stronger effect = lower value",0.87 (active)
same,normalized growth,"S. cerevisiae deletion strains, locus YLR320W, strain mms22, stronger effect = lower value",0.276 (active)
same,normalized growth,"S. cerevisiae deletion strains, locus YLR330W, strain CHS5, stronger effect = lower value",0.968
same,normalized growth,"S. cerevisiae deletion strains, locus YLR342W, strain FKS1 (second series), stronger effect = lower value",0.674 (active)
same,normalized growth,"S. cerevisiae deletion strains, locus YLR342W, strain FKS1, stronger effect = lower value",0.914
same,normalized growth,"S. cerevisiae deletion strains, locus YLR357W, strain rsc2, stronger effect = lower value",1.07
same,normalized growth,"S. cerevisiae deletion strains, locus YLR370C, strain arc18, stronger effect = lower value",0.864 (active)
same,normalized growth,"S. cerevisiae deletion strains, locus YLR371W, strain rom2, stronger effect = lower value",0.941
same,normalized growth,"S. cerevisiae deletion strains, locus YLR384C, strain iki3, stronger effect = lower value",0.974
same,normalized growth,"S. cerevisiae deletion strains, locus YLR418C, strain cdc73, stronger effect = lower value",0.783 (active)
same,normalized growth,"S. cerevisiae deletion strains, locus YML016C, strain PPZ1, stronger effect = lower value",0.973
same,normalized growth,"S. cerevisiae deletion strains, locus YML032C, strain rad52, stronger effect = lower value",0.855 (active)
same,normalized growth,"S. cerevisiae deletion strains, locus YML120C, strain ndi1, stronger effect = lower value",0.911 (active)
same,normalized growth,"S. cerevisiae deletion strains, locus YML124C, strain tub3, stronger effect = lower value",0.949
same,normalized growth,"S. cerevisiae deletion strains, locus YMR058W, strain fet3, stronger effect = lower value",0.84 (active)
same,normalized growth,"S. cerevisiae deletion strains, locus YMR078C, strain ctf18, stronger effect = lower value",0.914
same,normalized growth,"S. cerevisiae deletion strains, locus YMR125W, strain sto1, stronger effect = lower value",0.779 (active)
same,normalized growth,"S. cerevisiae deletion strains, locus YMR129W, stronger effect = lower value",1
same,normalized growth,"S. cerevisiae deletion strains, locus YMR205C, strain PFK2, stronger effect = lower value",0.715 (active)
same,normalized growth,"S. cerevisiae deletion strains, locus YMR223W, strain ubp8, stronger effect = lower value",0.851 (active)
same,normalized growth,"S. cerevisiae deletion strains, locus YMR263W, strain SAP30, stronger effect = lower value",0.946
same,normalized growth,"S. cerevisiae deletion strains, locus YMR307W, strain GAS1, stronger effect = lower value",0.793
same,normalized growth,"S. cerevisiae deletion strains, locus YNL067W, strain RPL9B, stronger effect = lower value",0.947
same,normalized growth,"S. cerevisiae deletion strains, locus YNL071W, strain lat1, stronger effect = lower value",0.15 (active)
same,normalized growth,"S. cerevisiae deletion strains, locus YNL128W, strain TEP1, stronger effect = lower value",0.942
same,normalized growth,"S. cerevisiae deletion strains, locus YNL153C, strain GIM3, stronger effect = lower value",0.983
same,normalized growth,"S. cerevisiae deletion strains, locus YNL183C, strain NPR1, stronger effect = lower value",0.972
same,normalized growth,"S. cerevisiae deletion strains, locus YNL209W, strain ssb2, stronger effect = lower value",0.939
same,normalized growth,"S. cerevisiae deletion strains, locus YNL233W, strain BNI4, stronger effect = lower value",0.862 (active)
same,normalized growth,"S. cerevisiae deletion strains, locus YNL248C, strain rpa49, stronger effect = lower value",0.727 (active)
same,normalized growth,"S. cerevisiae deletion strains, locus YNL250W, strain rad50, stronger effect = lower value",0.944
same,normalized growth,"S. cerevisiae deletion strains, locus YNL271C, strain bni1, stronger effect = lower value",0.957
same,normalized growth,"S. cerevisiae deletion strains, locus YNL298W, strain CLA4, stronger effect = lower value",0.928
same,normalized growth,"S. cerevisiae deletion strains, locus YNL307C, strain MCK1, stronger effect = lower value",0.412 (active)
same,normalized growth,"S. cerevisiae deletion strains, locus YNL322C, strain KRE1 (second series), stronger effect = lower value",0.996
same,normalized growth,"S. cerevisiae deletion strains, locus YNL322C, strain KRE1, stronger effect = lower value",0.966
same,normalized growth,"S. cerevisiae deletion strains, locus YNR049C, strain mso1, stronger effect = lower value",0.962
same,normalized growth,"S. cerevisiae deletion strains, locus YNR052C, strain pop2, stronger effect = lower value",0.901 (active)
same,normalized growth,"S. cerevisiae deletion strains, locus YOL006C, strain TOP1, stronger effect = lower value",0.669
same,normalized growth,"S. cerevisiae deletion strains, locus YOL012C, strain htz1",0.791
same,normalized growth,"S. cerevisiae deletion strains, locus YOL147C, strain pex11, stronger effect = lower value",0.903 (active)
same,normalized growth,"S. cerevisiae deletion strains, locus YOR001W, strain rrp6, stronger effect = lower value",0.844 (active)
same,normalized growth,"S. cerevisiae deletion strains, locus YOR061W, strain CKA2, stronger effect = lower value",0.962
same,normalized growth,"S. cerevisiae deletion strains, locus YOR069W, strain VPS5, stronger effect = lower value",0.962
same,normalized growth,"S. cerevisiae deletion strains, locus YOR070C, strain gyp1, stronger effect = lower value",0.817 (active)
same,normalized growth,"S. cerevisiae deletion strains, locus YOR080W, strain dia2, stronger effect = lower value",1
same,normalized growth,"S. cerevisiae deletion strains, locus YOR083W, strain WHI5, stronger effect = lower value",0.788 (active)
same,normalized growth,"S. cerevisiae deletion strains, locus YOR106W, strain vam3, stronger effect = lower value",0.642 (active)
same,normalized growth,"S. cerevisiae deletion strains, locus YOR136W, strain idh2, stronger effect = lower value",0.919 (active)
same,normalized growth,"S. cerevisiae deletion strains, locus YOR144C, strain elg1, stronger effect = lower value",0.956
same,normalized growth,"S. cerevisiae deletion strains, locus YOR184W, strain ser1, stronger effect = lower value",0.738 (active)
same,normalized growth,"S. cerevisiae deletion strains, locus YOR231W, strain MKK1, stronger effect = lower value",1.03
same,normalized growth,"S. cerevisiae deletion strains, locus YOR265W, strain rbl2, stronger effect = lower value",0.945
same,normalized growth,"S. cerevisiae deletion strains, locus YOR270C, strain vph1, stronger effect = lower value",0.416 (active)
same,normalized growth,"S. cerevisiae deletion strains, locus YOR290C, strain snf2, stronger effect = lower value",0.851 (active)
same,normalized growth,"S. cerevisiae deletion strains, locus YOR316C, strain cot1, stronger effect = lower value",0.947
same,normalized growth,"S. cerevisiae deletion strains, locus YPL051W, strain arl3, stronger effect = lower value",0.657 (active)
same,normalized growth,"S. cerevisiae deletion strains, locus YPL055C, strain LGE1, stronger effect = lower value",0.869
same,normalized growth,"S. cerevisiae deletion strains, locus YPL078C, strain atp4, stronger effect = lower value",0.802 (active)
same,normalized growth,"S. cerevisiae deletion strains, locus YPL106C, strain sse1, stronger effect = lower value",1.03
same,normalized growth,"S. cerevisiae deletion strains, locus YPL240C, strain hsp82, stronger effect = lower value",0.851 (active)
same,normalized growth,"S. cerevisiae deletion strains, locus YPL241C, strain CIN2, stronger effect = lower value",0.982
same,normalized growth,"S. cerevisiae deletion strains, locus YPL256C, strain CLN2, stronger effect = lower value",1.08
same,normalized growth,"S. cerevisiae deletion strains, locus YPR119W, strain clb2, stronger effect = lower value",0.944
same,normalized growth,"S. cerevisiae deletion strains, locus YPR141C, strain kar3, stronger effect = lower value",0.963
same,normalized growth,"S. cerevisiae deletion strains, locus YPR163C, strain tif3, stronger effect = lower value",0.8 (active)
same,normalized growth,"S. cerevisiae deletion strains, locus YPR167C, strain met16, stronger effect = lower value",0.95
same,normalized growth,"S. cerevisiae deletion strains, strain wtn01, stronger effect = lower value",0.877 (active)
same,normalized growth,"S. cerevisiae strains, strain wild type, stronger effect = lower value",0.886 (active)
